Assay results taken from article PMC11062922 (Nature Chemical Biology, 2023).
Like-named read-outs stand apart in the source and are kept apart here.

Columns and labels:
Parameters in all cases: species or system human, MV4-11 + K-562 + COLO205 + SK-N-BE2 + OVCAR-8
[1] = test system: ADCK1; conditions: read-out: apparent Kd; compound concentrations: 100 nM and 1000 nM (sheet 'Samples'), CATDS: 1.95230654661257E-2; n = 1
[2] = test system: AKT1; conditions: read-out: apparent Kd; compound concentrations: 100 nM and 1000 nM (sheet 'Samples'), CATDS: 2.9179929134034902E-2; n = 1
[3] = test system: AKT2; conditions: read-out: apparent Kd; compound concentrations: 100 nM and 1000 nM (sheet 'Samples'), CATDS: 2.7091450445171202E-2; n = 1
[4] = test system: CDC42BPA; conditions: read-out: apparent Kd; compound concentrations: 100 nM and 1000 nM (sheet 'Samples'), CATDS: 1.9780691565578001E-2; n = 1
[5] = test system: CDC42BPB; conditions: read-out: apparent Kd; compound concentrations: 100 nM and 1000 nM (sheet 'Samples'), CATDS: 1.71408665149138E-2; n = 1
[6] = test system: CDK17; conditions: read-out: apparent Kd; compound concentrations: 100 nM and 1000 nM (sheet 'Samples'), CATDS: 1.7217162863952602E-2; n = 1
[7] = test system: CIT; conditions: read-out: apparent Kd; compound concentrations: 100 nM and 1000 nM (sheet 'Samples'), CATDS: 2.24347173261998E-2; n = 1
[8] = test system: GSK3A; conditions: read-out: apparent Kd, n = 1
[9] = test system: GSK3B; conditions: read-out: apparent Kd, n = 1
[10] = test system: IKBKE; conditions: read-out: apparent Kd; compound concentrations: 100 nM and 1000 nM (sheet 'Samples'), CATDS: 1.7325644717854999E-2; n = 1
[11] = test system: IRAK3; conditions: read-out: apparent Kd; compound concentrations: 100 nM and 1000 nM (sheet 'Samples'), CATDS: 2.0418472541538401E-2; n = 1
[12] = test system: JAK2; conditions: read-out: apparent Kd; compound concentrations: 100 nM and 1000 nM (sheet 'Samples'), CATDS: 0.192481748469752; n = 1
[13] = test system: LATS1; conditions: read-out: apparent Kd; compound concentrations: 100 nM and 1000 nM (sheet 'Samples'), CATDS: 3.9734792534973799E-2; n = 1
[14] = test system: MARK2; conditions: read-out: apparent Kd; compound concentrations: 100 nM and 1000 nM (sheet 'Samples'), CATDS: 2.5049968914142899E-2; n = 1
[15] = test system: MARK3; conditions: read-out: apparent Kd; compound concentrations: 100 nM and 1000 nM (sheet 'Samples'), CATDS: 2.50648330516796E-2; n = 1
[16] = test system: MARK4; conditions: read-out: apparent Kd; compound concentrations: 100 nM and 1000 nM (sheet 'Samples'), CATDS: 2.22913749693762E-2; n = 1
[17] = test system: MTOR; conditions: read-out: apparent Kd; compound concentrations: 100 nM and 1000 nM (sheet 'Samples'), CATDS: 2.8143895354302499E-2; n = 1
[18] = test system: PAK4; conditions: read-out: apparent Kd; compound concentrations: 100 nM and 1000 nM (sheet 'Samples'), CATDS: 7.9705302542388501E-2; n = 1
[19] = test system: PAK6; conditions: read-out: apparent Kd; compound concentrations: 100 nM and 1000 nM (sheet 'Samples'), CATDS: 0.106835733020908; n = 1
[20] = test system: PI4KB; conditions: read-out: apparent Kd; compound concentrations: 100 nM and 1000 nM (sheet 'Samples'), CATDS: 2.3618528560732301E-2; n = 1
[21] = test system: PIK3CA; conditions: read-out: apparent Kd; compound concentrations: 100 nM and 1000 nM (sheet 'Samples'), CATDS: 5.0539059632895601E-2; n = 1
[22] = test system: PIK3CD; conditions: read-out: apparent Kd; compound concentrations: 100 nM and 1000 nM (sheet 'Samples'), CATDS: 6.1879573349501601E-2; n = 1
[23] = test system: PIM2; conditions: read-out: apparent Kd, n = 1
[24] = test system: PKN1; conditions: read-out: apparent Kd; compound concentrations: 100 nM and 1000 nM (sheet 'Samples'), CATDS: 3.3974214988559501E-2; n = 1
[25] = test system: PKN2; conditions: read-out: apparent Kd; compound concentrations: 100 nM and 1000 nM (sheet 'Samples'), CATDS: 1.8056964738192099E-2; n = 1
[26] = test system: PKN3; conditions: read-out: apparent Kd; compound concentrations: 100 nM and 1000 nM (sheet 'Samples'), CATDS: 6.5050017907180402E-2; n = 1
[27] = test system: PRKACA; conditions: read-out: apparent Kd; compound concentrations: 100 nM and 1000 nM (sheet 'Samples'), CATDS: 2.14323323603763E-2; n = 1
[28] = test system: PRKACB; conditions: read-out: apparent Kd; compound concentrations: 100 nM and 1000 nM (sheet 'Samples'), CATDS: 2.3381704422051099E-2; n = 1
[29] = test system: PRKACG; conditions: read-out: apparent Kd; compound concentrations: 100 nM and 1000 nM (sheet 'Samples'), CATDS: 2.46536070948064E-2; n = 1
[30] = test system: PRKAG1; conditions: read-out: apparent Kd; compound concentrations: 100 nM and 1000 nM (sheet 'Samples'), CATDS: 2.0047926729344401E-2; n = 1
[31] = test system: PRKCD; conditions: read-out: apparent Kd; compound concentrations: 100 nM and 1000 nM (sheet 'Samples'), CATDS: 1.7220600193925E-2; n = 1
[32] = test system: PRKG1; conditions: read-out: apparent Kd; compound concentrations: 100 nM and 1000 nM (sheet 'Samples'), CATDS: 2.2056800835646401E-2; n = 1
[33] = test system: PRKX;PRKY; conditions: read-out: apparent Kd; compound concentrations: 100 nM and 1000 nM (sheet 'Samples'), CATDS: 5.5547171780811498E-2; n = 1
[34] = test system: ROCK2; conditions: read-out: apparent Kd; compound concentrations: 100 nM and 1000 nM (sheet 'Samples'), CATDS: 2.36815478984151E-2; n = 1
[35] = test system: RPS6KA4; conditions: read-out: apparent Kd; compound concentrations: 100 nM and 1000 nM (sheet 'Samples'), CATDS: 1.94570911667616E-2; n = 1
[36] = test system: RPS6KA5; conditions: read-out: apparent Kd; compound concentrations: 100 nM and 1000 nM (sheet 'Samples'), CATDS: 1.9053083137800499E-2; n = 1
[37] = test system: RPS6KB1; conditions: read-out: apparent Kd; compound concentrations: 100 nM and 1000 nM (sheet 'Samples'), CATDS: 1.8709076421106301E-2; n = 1
[38] = test system: STK16; conditions: read-out: apparent Kd; compound concentrations: 100 nM and 1000 nM (sheet 'Samples'), CATDS: 1.87060817181595E-2; n = 1
[39] = test system: TAOK2; conditions: read-out: apparent Kd; compound concentrations: 100 nM and 1000 nM (sheet 'Samples'), CATDS: 1.8592761990064401E-2; n = 1
[40] = test system: TGFBR1; conditions: read-out: apparent Kd; compound concentrations: 100 nM and 1000 nM (sheet 'Samples'), CATDS: 1.75354561240674E-2; n = 1
[41] = test system: ACVR1; conditions: read-out: apparent Kd; compound concentrations:100 nM and 1000 nM (sheet 'Samples'); n = 1
[42] = test system: CDK9; conditions: read-out: apparent Kd; compound concentrations:100 nM and 1000 nM (sheet 'Samples'); n = 1
[43] = test system: CSNK2A1;CSNK2A3; conditions: read-out: apparent Kd; compound concentrations:100 nM and 1000 nM (sheet 'Samples'); n = 1
[44] = test system: CSNK2A2; conditions: read-out: apparent Kd; compound concentrations:100 nM and 1000 nM (sheet 'Samples'); n = 1
[45] = test system: ERBB3; conditions: read-out: apparent Kd; compound concentrations:100 nM and 1000 nM (sheet 'Samples'); n = 1
[46] = test system: FLT3; conditions: read-out: apparent Kd; compound concentrations:100 nM and 1000 nM (sheet 'Samples'); n = 1
[47] = test system: ICK; conditions: read-out: apparent Kd; compound concentrations:100 nM and 1000 nM (sheet 'Samples'); n = 1
[48] = test system: NLK; conditions: read-out: apparent Kd; compound concentrations:100 nM and 1000 nM (sheet 'Samples'); n = 1
[49] = test system: TAOK1; conditions: read-out: apparent Kd; compound concentrations:100 nM and 1000 nM (sheet 'Samples'); n = 1
[50] = test system: TNIK; conditions: read-out: apparent Kd; compound concentrations:100 nM and 1000 nM (sheet 'Samples'); n = 1
[51] = test system: ACVR2B; conditions: read-out: apparent Kd; compound concentrations:100 nM and 1000 nM (sheet 'Samples'); n = 1
[52] = test system: MAP3K1; conditions: read-out: apparent Kd; compound concentrations:100 nM and 1000 nM (sheet 'Samples'); n = 1
[53] = test system: SLK; conditions: read-out: apparent Kd; compound concentrations:100 nM and 1000 nM (sheet 'Samples'); n = 1
[54] = test system: STK10; conditions: read-out: apparent Kd; compound concentrations:100 nM and 1000 nM (sheet 'Samples'); n = 1
[55] = compound concentrations:100 nM and 1000 nM (sheet 'Samples')

CCn1c(-c2nonc2N)nc2c(C#CC(C)(C)O)ncc(OCC3CCNCC3)c21.O=C(O)C(F)(F)F [GSK554170A]
potency estimated from few doses [1]: 1500 nM
potency estimated from few doses [2]: 520 nM
potency estimated from few doses [3]: 616 nM
potency estimated from few doses [4]: 1440 nM
potency estimated from few doses [5]: 2430 nM
potency estimated from few doses [6]: 2390 nM
potency estimated from few doses [7]: 993 nM
potency estimated from few doses ([8]; compound concentrations: 100 nM and 1000 nM (sheet 'Samples'), CATDS: 4.2719516683869502E-2): 240 nM
potency estimated from few doses ([9]; compound concentrations: 100 nM and 1000 nM (sheet 'Samples'), CATDS: 3.83672032367414E-2): 295 nM
potency estimated from few doses [10]: 2320 nM
potency estimated from few doses [11]: 1310 nM
potency estimated from few doses [12]: 25.1 nM
potency estimated from few doses [13]: 275 nM
potency estimated from few doses [14]: 744 nM
potency estimated from few doses [15]: 743 nM
potency estimated from few doses [16]: 1010 nM
potency estimated from few doses [17]: 564 nM
potency estimated from few doses [18]: 84.6 nM
potency estimated from few doses [19]: 55.1 nM
potency estimated from few doses [20]: 865 nM
potency estimated from few doses [21]: 178 nM
potency estimated from few doses [22]: 126 nM
potency estimated from few doses ([23]; compound concentrations: 100 nM and 1000 nM (sheet 'Samples'), CATDS: 1.8579492636517099E-2): 1780 nM
potency estimated from few doses [24]: 375 nM
potency estimated from few doses [25]: 1980 nM
potency estimated from few doses [26]: 116 nM
potency estimated from few doses [27]: 1130 nM
potency estimated from few doses [28]: 888 nM
potency estimated from few doses [29]: 775 nM
potency estimated from few doses [30]: 1380 nM
potency estimated from few doses [31]: 2380 nM
potency estimated from few doses [32]: 1040 nM
potency estimated from few doses [33]: 151 nM
potency estimated from few doses [34]: 859 nM
potency estimated from few doses [35]: 1520 nM
potency estimated from few doses [36]: 1630 nM
potency estimated from few doses [37]: 1740 nM
potency estimated from few doses [38]: 1740 nM
potency estimated from few doses [39]: 1780 nM
potency estimated from few doses [40]: 2210 nM

O=C(Nc1n[nH]c2nc(-c3ccc(O)cc3)ccc12)C1CC1 [SB-710363]
potency estimated from few doses [41]: 1210 nM
potency estimated from few doses [42]: 2300 nM
potency estimated from few doses [43]: 2320 nM
potency estimated from few doses [44]: 1270 nM
potency estimated from few doses [45]: 1710 nM
potency estimated from few doses [46]: 1530 nM
potency estimated from few doses [8, 55]: 61.7 nM
potency estimated from few doses [9, 55]: 147 nM
potency estimated from few doses [47]: 1130 nM
potency estimated from few doses [48]: 1440 nM
potency estimated from few doses [23, 55]: 1330 nM
potency estimated from few doses [49]: 1130 nM
potency estimated from few doses [50]: 1630 nM

C[C@@H](Oc1cc(-n2cnc3cc(-c4ccnc(N5CCN(C)CC5)c4)ccc32)sc1C(N)=O)c1ccccc1Cl [GSK641502A]
potency estimated from few doses [51]: 732 nM
potency estimated from few doses [52]: 603 nM
potency estimated from few doses [53]: 1940 nM
potency estimated from few doses [54]: 1120 nM
